Source: the supplement of paper PMC10849652
Of roughly 7,900 targets only a part is listed; those with a hit were picked by preference. About 0.6% of all pairs of compound and target were hits.

Assays:
Assay in all cases: log2 fold change, soluble protein after heating vs DMSO (PISA); higher = thermal stabilisation; K562 cells, 10 uM, 30 min; active = over 0.2 and 3.5 SD of the protein, either way, in both replicates (recomputed)
[1] = compound: C1=CC=C(C=C1)[C@H](COC2=CC3=C(C=C2)NC(=O)N3)NC(=O)C4=CC=CN(C4=O)CC5=CC(=C(C=C5)F)F
Method in brief: (§1)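 Quantification of soluble protein used TMTpro 16plex LC-MS/MS, with channel sums equalised. Samples were the supernatant after 21,000xg for 90 min of pooled aliquots from K562 cells (2×10^6 cells/mL) treated with 10 μM compound for 30 min, heated for 3 min over 48°C-58°C, and extracted in PBS with 0.5% NP-40 at 4°C. Values, from duplicates, describe thermal stability against control samples on a log2 fold-change scale.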

[2] = compound: CC1=C(SC2=C1C(=N[C@H](C3=NN=C(N32)C)CC(=O)N)C4=CC=C(C=C4)Cl)C
Method in brief: as §1

[3] = compound: CC1=C2C(=CC=C1)N=C(N(C2=O)C3=CC=CC=C3C)CN4C=NC5=C(N=CN=C54)N
Method in brief: as §1

[4] = compound: Cc1sc2c(c1C)C(c1ccc(Cl)cc1)=N[C@@H](CC(=O)OC(C)(C)C)c1nnc(C)n1-2
Method in brief: as §1

[5] = compound: c1ccc([C@@H]2C[C@H]2NC2CCNCC2)cc1
Method in brief: as §1

Measured: log2 fold change

SNX2 (UniProt O60749)
Chain of UniProt O60749 (O60749 whole entry, looked up): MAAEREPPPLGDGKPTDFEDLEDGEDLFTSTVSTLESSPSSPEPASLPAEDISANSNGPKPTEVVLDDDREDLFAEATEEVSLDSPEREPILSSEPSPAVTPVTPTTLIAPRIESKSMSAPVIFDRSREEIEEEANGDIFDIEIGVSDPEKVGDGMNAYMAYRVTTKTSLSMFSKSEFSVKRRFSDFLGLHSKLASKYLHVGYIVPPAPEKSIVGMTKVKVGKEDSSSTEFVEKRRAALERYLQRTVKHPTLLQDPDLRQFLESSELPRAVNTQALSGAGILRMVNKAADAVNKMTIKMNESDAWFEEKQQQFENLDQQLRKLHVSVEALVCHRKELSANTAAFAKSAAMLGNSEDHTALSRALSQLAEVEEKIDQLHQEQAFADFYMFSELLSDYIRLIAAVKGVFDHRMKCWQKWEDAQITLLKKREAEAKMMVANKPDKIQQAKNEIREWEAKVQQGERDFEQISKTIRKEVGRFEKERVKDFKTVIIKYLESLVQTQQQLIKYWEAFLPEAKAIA
inactive: [1] -0.015 | [2] 0.069 | [3] 0.066 | [4] -0.026 | [5] -0.079

TARBP1 (UniProt Q13395)
Chain of UniProt Q13395 (Q13395 whole entry, looked up): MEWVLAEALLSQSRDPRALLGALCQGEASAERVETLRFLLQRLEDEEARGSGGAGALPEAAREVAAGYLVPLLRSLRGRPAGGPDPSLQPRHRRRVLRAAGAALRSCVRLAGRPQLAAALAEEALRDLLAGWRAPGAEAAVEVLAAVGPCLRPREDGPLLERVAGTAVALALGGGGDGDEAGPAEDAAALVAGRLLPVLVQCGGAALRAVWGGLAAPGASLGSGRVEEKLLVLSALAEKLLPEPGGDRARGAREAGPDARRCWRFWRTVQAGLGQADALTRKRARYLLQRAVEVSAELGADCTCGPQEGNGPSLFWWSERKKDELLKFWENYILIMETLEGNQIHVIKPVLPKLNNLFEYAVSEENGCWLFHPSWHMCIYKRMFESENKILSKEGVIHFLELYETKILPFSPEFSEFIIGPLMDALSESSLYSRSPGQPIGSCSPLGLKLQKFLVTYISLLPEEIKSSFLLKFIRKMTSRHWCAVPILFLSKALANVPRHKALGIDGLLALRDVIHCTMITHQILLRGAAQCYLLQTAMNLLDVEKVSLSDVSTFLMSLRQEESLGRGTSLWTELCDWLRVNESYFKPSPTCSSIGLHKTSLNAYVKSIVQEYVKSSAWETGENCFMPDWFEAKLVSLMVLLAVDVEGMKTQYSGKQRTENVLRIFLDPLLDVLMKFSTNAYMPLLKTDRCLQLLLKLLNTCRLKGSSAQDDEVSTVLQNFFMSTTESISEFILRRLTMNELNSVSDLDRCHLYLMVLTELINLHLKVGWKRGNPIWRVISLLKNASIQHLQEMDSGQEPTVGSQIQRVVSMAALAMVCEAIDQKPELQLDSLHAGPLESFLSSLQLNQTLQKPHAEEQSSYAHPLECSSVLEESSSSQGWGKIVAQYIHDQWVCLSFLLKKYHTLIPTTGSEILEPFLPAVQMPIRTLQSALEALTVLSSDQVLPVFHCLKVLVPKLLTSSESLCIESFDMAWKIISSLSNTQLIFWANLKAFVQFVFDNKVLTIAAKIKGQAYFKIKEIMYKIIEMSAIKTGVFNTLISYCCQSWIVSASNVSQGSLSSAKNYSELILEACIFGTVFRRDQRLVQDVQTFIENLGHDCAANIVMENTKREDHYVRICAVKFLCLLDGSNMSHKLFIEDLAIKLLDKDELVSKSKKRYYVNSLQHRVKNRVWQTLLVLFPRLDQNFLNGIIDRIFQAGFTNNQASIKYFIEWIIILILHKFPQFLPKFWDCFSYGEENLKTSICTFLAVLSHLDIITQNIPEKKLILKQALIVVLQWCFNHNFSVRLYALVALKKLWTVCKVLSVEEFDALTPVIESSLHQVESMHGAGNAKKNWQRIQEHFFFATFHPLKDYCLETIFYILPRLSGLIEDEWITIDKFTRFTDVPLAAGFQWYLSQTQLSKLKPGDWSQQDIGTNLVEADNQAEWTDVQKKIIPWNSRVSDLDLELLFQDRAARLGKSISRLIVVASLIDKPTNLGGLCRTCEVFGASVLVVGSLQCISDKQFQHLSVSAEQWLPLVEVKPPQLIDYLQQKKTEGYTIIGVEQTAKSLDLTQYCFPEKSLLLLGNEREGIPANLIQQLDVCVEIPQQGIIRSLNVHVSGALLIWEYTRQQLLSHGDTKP
inactive: [1] -0.058 | [2] 0.048 | [3] 0.081 | [4] -0.073 | [5] -0.027

SLC27A2 (UniProt O14975)
Chain of UniProt O14975 (O14975 whole entry, looked up): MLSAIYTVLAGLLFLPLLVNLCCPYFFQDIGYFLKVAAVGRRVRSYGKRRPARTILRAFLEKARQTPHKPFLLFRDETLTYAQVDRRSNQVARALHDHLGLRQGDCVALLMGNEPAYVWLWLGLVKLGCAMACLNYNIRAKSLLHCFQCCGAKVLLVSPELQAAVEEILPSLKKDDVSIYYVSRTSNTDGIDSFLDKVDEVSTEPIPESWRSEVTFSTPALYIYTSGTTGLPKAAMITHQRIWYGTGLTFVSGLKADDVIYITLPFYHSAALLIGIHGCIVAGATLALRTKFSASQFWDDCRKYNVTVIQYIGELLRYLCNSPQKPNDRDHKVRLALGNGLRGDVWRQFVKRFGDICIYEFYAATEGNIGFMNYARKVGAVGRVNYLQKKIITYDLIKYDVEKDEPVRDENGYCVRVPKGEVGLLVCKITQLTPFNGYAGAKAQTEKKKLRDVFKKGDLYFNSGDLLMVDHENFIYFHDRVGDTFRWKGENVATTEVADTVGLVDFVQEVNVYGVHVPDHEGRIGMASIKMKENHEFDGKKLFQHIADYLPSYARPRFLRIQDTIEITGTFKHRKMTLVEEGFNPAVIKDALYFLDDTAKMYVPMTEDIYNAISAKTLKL
inactive: [1] 0.038 | [2] 0.036 | [3] 0.141 | [4] 0.011 | [5] -0.027

SPG21 (UniProt Q9NZD8)
Chain of UniProt Q9NZD8 (Q9NZD8 whole entry, looked up): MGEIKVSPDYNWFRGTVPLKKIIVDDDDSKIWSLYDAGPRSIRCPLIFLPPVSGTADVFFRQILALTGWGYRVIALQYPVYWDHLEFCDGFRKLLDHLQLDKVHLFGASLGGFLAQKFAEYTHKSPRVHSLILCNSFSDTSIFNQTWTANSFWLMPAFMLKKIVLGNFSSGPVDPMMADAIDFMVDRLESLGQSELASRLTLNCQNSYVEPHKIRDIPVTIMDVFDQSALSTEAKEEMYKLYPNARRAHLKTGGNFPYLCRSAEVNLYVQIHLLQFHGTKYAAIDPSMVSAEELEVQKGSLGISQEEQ
inactive: [1] -0.128 | [2] -0.035 | [3] 0.031 | [4] -0.062 | [5] -0.02

SSR4 (UniProt P51571)
Chain of UniProt P51571 (P51571 whole entry, looked up): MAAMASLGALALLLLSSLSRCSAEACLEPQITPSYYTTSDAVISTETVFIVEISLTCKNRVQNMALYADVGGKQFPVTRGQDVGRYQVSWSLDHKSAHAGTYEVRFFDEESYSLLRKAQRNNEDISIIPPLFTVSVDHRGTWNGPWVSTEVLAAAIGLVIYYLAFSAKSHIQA
inactive: [1] 0.045 | [2] 0.046 | [3] 0.002 | [4] -0.048 | [5] -0.018

SUPT5H (UniProt O00267)
inactive: [1] -0.05 | [2] 0.109 | [3] 0.106 | [4] 0.001 | [5] -0.051

TBC1D23 (UniProt Q9NUY8)
Chain of UniProt Q9NUY8 (Q9NUY8 whole entry, looked up): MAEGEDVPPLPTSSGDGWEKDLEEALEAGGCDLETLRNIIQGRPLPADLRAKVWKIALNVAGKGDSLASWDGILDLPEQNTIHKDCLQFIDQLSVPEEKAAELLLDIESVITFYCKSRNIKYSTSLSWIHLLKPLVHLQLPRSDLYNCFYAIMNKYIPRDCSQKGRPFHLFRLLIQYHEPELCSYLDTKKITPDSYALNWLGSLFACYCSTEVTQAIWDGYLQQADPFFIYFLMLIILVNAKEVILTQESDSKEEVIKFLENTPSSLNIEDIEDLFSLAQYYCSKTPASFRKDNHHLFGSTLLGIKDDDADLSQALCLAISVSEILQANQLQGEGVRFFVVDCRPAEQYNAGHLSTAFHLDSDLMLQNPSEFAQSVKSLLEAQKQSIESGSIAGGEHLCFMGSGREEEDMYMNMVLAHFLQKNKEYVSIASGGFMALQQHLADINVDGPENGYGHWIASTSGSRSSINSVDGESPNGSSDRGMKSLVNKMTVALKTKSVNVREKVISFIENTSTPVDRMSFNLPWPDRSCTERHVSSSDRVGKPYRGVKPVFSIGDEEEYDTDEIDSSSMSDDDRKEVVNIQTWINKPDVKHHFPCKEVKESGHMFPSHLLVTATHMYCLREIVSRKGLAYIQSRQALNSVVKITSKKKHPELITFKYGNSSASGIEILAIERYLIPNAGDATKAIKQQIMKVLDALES
inactive: [1] -0.039 | [2] 0.068 | [3] 0.034 | [4] -0.003 | [5] -0.037

SPECC1 (UniProt Q5M775)
Chain of UniProt Q5M775 (Q5M775 whole entry, looked up): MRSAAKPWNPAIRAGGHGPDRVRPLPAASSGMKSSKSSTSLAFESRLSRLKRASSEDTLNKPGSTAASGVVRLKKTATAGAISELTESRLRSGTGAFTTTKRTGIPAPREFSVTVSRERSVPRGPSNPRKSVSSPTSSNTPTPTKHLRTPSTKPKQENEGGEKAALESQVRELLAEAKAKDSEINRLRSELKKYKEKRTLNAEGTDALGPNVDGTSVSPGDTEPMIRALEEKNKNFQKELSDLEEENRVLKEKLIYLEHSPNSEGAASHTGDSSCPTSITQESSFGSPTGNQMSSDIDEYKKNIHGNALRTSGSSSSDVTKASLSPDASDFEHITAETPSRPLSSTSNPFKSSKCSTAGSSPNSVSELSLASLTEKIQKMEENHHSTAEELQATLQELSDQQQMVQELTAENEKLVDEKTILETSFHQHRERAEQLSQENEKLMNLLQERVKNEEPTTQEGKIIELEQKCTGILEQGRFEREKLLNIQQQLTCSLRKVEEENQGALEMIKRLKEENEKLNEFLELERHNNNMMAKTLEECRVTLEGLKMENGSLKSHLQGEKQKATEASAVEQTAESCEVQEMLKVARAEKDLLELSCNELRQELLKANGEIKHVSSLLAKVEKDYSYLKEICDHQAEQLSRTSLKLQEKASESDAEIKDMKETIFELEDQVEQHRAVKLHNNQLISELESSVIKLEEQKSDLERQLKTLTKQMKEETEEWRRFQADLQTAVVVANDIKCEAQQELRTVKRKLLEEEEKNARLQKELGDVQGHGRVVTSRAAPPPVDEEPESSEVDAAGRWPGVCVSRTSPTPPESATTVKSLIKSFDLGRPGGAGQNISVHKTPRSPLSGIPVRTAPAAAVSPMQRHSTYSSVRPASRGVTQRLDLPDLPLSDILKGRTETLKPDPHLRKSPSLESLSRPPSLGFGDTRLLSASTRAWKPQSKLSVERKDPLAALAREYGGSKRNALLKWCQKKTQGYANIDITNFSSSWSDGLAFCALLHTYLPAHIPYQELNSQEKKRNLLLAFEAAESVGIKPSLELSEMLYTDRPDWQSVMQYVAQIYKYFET
inactive: [1] -0.017 | [2] -0.087 | [3] 0.105 | [4] -0.012 | [5] 0.037

SYNE2 isoform 2 (UniProt Q8WXH0)
inactive: [1] 0.064 | [2] 0.055 | [3] 0.209 | [4] -0.004 | [5] 0.096
